Reference: PubChem BioAssay (NCI)
This is part of a sample that, as a whole, favours compounds with a hit. Of some 83,000 tested, about 20% had one in any assay.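 Treatment: one concentration, 48 hours, 96-well format. Scoring: percent growth, with anything below 10 considered active.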 Calls of active or inactive are those of the source.

The compounds below were run on HOP-62 NSCLC (assay: NCI-60 one-dose screen, 48 h (100 = growth as untreated, 0 = no growth, -100 = all killed)). Details: 10 µM unless noted.

Row | Compound | growth
1 | O=c1c2ccccc2c2nccn2c2cc(Cl)ccc12 | 71.7% (inactive)
2 | COC(=O)[C@H]1[C@H]2C[C@@H]3c4[nH]c5cc(OC)ccc5c4CCN3C[C@H]2C[C@@H](OC(=O)/C=C/c2cc(OC)c(OC)c(OC)c2)[C@@H]1OC | 61.6% (inactive)
3 | COc1ccc(-c2c3c(N)nc(-c4ccncc4)nc3nc3c2c(C)nn3-c2ccccc2)cc1 | 62.6% (inactive)
4 | Cc1cc(C)cc(S(=O)(=O)n2ccc(-c3ccc4c(c3)CCC(C)(C)O4)n2)c1 | 116% (inactive)
5 | O=C1C(=O)/C(=C/c2ccccc2)CCCCCC/C1=C/c1ccccc1 | 10.3% (inactive)
6 | c1ccc2c(-c3nc4ccccc4[nH]3)cccc2c1 | 43% (inactive)
7 | C/C(=C\CCc1ccoc1)CC/C=C(\C)CCCC1COC(=O)C1 (stereo not drawn) | 96.9% (inactive)
8 | N#CSCC1CC(O)(c2ccccc2)C(c2ccccc2)C(c2ccc(Cl)cc2)O1 (stereo not drawn) | 5.71% (active)
9 | COc1ccc(NC(=O)[C@@H]2C[C@H]2c2ccccc2)c(C(N)=O)c1 | 100% (inactive)
10 | COc1ccc(NS(=O)(=O)N2CCCCC2)cc1 | 107% (inactive)
11 | COc1cccc(/C=C2\Cc3ccccc3C2=O)c1 | 96.4% (inactive)
12 | CNCCCn1c2c(c3ccc(F)cc3c1=O)C(=O)c1cc(OC)cnc1-2 | -30% (active)
13 | Cc1ccc(N/N=C(/C(=O)c2ccc(Cl)cc2)c2nc(C)cc(=O)[nH]2)cc1 | 94.2% (inactive)
14 | CCCCCCCC[Si](OCC)(OCC)OCC | 101% (inactive)
15 | CCC(=O)Nc1cc2c(cc1Cl)-c1ccccc1C2 | 97.6% (inactive)
16 | COc1ccc2c(c1)c(CC(=O)[Se]C)c(C)n2C(=O)c1ccc(Cl)cc1 | -0.299% (active)
17 | O=C(Nc1cccc(-n2cc(-c3ccncc3)c(-c3cc(O)cc(Cl)c3)n2)c1)Nc1ccc(Cl)c(Cl)c1 | -44.2% (active)
18 | CC(=O)c1ccc(NS(=O)(=O)c2ccc([N+](=O)[O-])cc2)cc1 | 87% (inactive)
19 | O=C(C(=O)c1cc(Br)ccc1O)c1cc(Br)ccc1O | 50.3% (inactive)
20 | O=C1NC(=O)/C(=C\c2ccco2)S1 | 90.7% (inactive)

Row | Compound | growth
21 | C/C(=C\CCc1ccoc1)CC/C=C(\C)CCCNc1ccc(F)cc1 | 93.6% (inactive)
22 | COc1cc(C(=O)c2cc3c(cc2C)OCO3)cc(OC)c1OC | 40.8% (inactive)
23 | CCOc1cc(/C=C/C(=O)CC(=O)/C=C/c2ccc(OC(=O)CNCCN(CC)CC)c(OCC)c2)ccc1OC(=O)CNCCN(CC)CC | -32.1% (active)
24 | Cc1nn2c(/C=C3/C(=O)Nc4cc(Cl)ccc43)c(-c3ccccc3)nc2s1 | 20.4% (inactive)
25 | O=C(c1ccccc1)C(CN1CCCCC1)c1ccccc1 (stereo not drawn) | 68.2% (inactive)
26 | Cc1nn(-c2ccccc2)cc1/C=C1\SC(N2CCCCC2)=NC1=O | 103% (inactive)
27 | CN(C)c1ncnc2c1ncn2C1CCCCO1 (stereo not drawn) | 110% (inactive)
28 | CCOc1cc(/C=C/C(=O)C(C(=O)/C=C/c2ccc(OC(=O)CNc3nnc(C)s3)c(OCC)c2)C(=O)CNc2nnc(C)s2)ccc1OC(=O)CNc1nnc(C)s1 | 3.59% (active)
29 | N#Cc1c(-c2ccccc2)cc(-c2ccccc2)n(CCCCCCC(=O)O)c1=O | 94.4% (inactive)
30 | COc1ccc(C2=NN(C=O)C(c3cccc(Nc4ccnc5cc(Cl)ccc45)c3)C2)cc1 (stereo not drawn) | 13.2% (inactive)
31 | COc1cc(/C=C/c2cc(/C=C/c3ccc(O)c(OC)c3)n(C(=O)Cc3ccccc3)n2)ccc1O | 2.82% (active)
32 | O=C1c2cccc3c([N+](=O)[O-])ccc(c23)C(=O)N1CCCCl | -92.4% [100 µM] (active)
33 | CCOC(=O)/C(=C/CC/C(C)=C/CC/C(C)=C/CCc1ccoc1)CC(=O)N1CCCCC1 | 86% (inactive)
34 | Clc1ccc2nc(CI)c(CI)nc2c1 | 94.3% (inactive)
35 | CNNc1ncnc2c1cnn2-c1ccc(S(N)(=O)=O)cc1 | 85.6% (inactive)
36 | Nc1nc2c(c(=O)[nH]1)C1(C(=O)Nc3ccccc31)c1c(nc(N)[nH]c1=O)N2 | 101% (inactive)
37 | Cc1[nH]cnc1/C=C1\SC(N2CCCCC2)=NC1=O | 105% (inactive)
38 | COc1cccc(-c2nc3cc(NC(=O)c4ccc(Cl)c(C#N)c4)ccc3o2)c1 | 70.2% (inactive)
39 | N#Cc1ccc(-c2csc(Nc3ccc4nc5n(c(=O)c4c3)CCC5)n2)cc1 | 108% (inactive)

The compounds below were run on NCI-H460 lung in the same assay as above. Details: 10 µM unless noted.

Row | Compound | growth
40 | O=c1c2ccccc2c2nccn2c2cc(Cl)ccc12 | 101% (inactive)
41 | COC(=O)[C@H]1[C@H]2C[C@@H]3c4[nH]c5cc(OC)ccc5c4CCN3C[C@H]2C[C@@H](OC(=O)/C=C/c2cc(OC)c(OC)c(OC)c2)[C@@H]1OC | 48.6% (inactive)
42 | COc1ccc(-c2c3c(N)nc(-c4ccncc4)nc3nc3c2c(C)nn3-c2ccccc2)cc1 | 23.4% (inactive)
43 | Cc1cc(C)cc(S(=O)(=O)n2ccc(-c3ccc4c(c3)CCC(C)(C)O4)n2)c1 | 84.4% (inactive)
44 | O=C1C(=O)/C(=C/c2ccccc2)CCCCCC/C1=C/c1ccccc1 | 90.4% (inactive)
45 | c1ccc2c(-c3nc4ccccc4[nH]3)cccc2c1 | 15.5% (inactive)
46 | C/C(=C\CCc1ccoc1)CC/C=C(\C)CCCC1COC(=O)C1 (stereo not drawn) | 98.8% (inactive)
47 | N#CSCC1CC(O)(c2ccccc2)C(c2ccccc2)C(c2ccc(Cl)cc2)O1 (stereo not drawn) | -68.7% (active)
48 | COc1ccc(NC(=O)[C@@H]2C[C@H]2c2ccccc2)c(C(N)=O)c1 | 101% (inactive)
49 | COc1ccc(NS(=O)(=O)N2CCCCC2)cc1 | 113% (inactive)
50 | COc1cccc(/C=C2\Cc3ccccc3C2=O)c1 | 105% (inactive)
51 | CNCCCn1c2c(c3ccc(F)cc3c1=O)C(=O)c1cc(OC)cnc1-2 | -37.6% (active)
52 | Cc1ccc(N/N=C(/C(=O)c2ccc(Cl)cc2)c2nc(C)cc(=O)[nH]2)cc1 | 105% (inactive)
53 | CCCCCCCC[Si](OCC)(OCC)OCC | 107% (inactive)
54 | CCC(=O)Nc1cc2c(cc1Cl)-c1ccccc1C2 | 98.2% (inactive)
55 | COc1ccc2c(c1)c(CC(=O)[Se]C)c(C)n2C(=O)c1ccc(Cl)cc1 | 3.41% (active)
56 | O=C(Nc1cccc(-n2cc(-c3ccncc3)c(-c3cc(O)cc(Cl)c3)n2)c1)Nc1ccc(Cl)c(Cl)c1 | 0.213% (active)
57 | CC(=O)c1ccc(NS(=O)(=O)c2ccc([N+](=O)[O-])cc2)cc1 | 114% (inactive)
58 | O=C(C(=O)c1cc(Br)ccc1O)c1cc(Br)ccc1O | 39% (inactive)
59 | O=C1NC(=O)/C(=C\c2ccco2)S1 | 105% (inactive)

Row | Compound | growth
60 | C/C(=C\CCc1ccoc1)CC/C=C(\C)CCCNc1ccc(F)cc1 | 92.7% (inactive)
61 | COc1cc(C(=O)c2cc3c(cc2C)OCO3)cc(OC)c1OC | 8.71% (active)
62 | CCOc1cc(/C=C/C(=O)CC(=O)/C=C/c2ccc(OC(=O)CNCCN(CC)CC)c(OCC)c2)ccc1OC(=O)CNCCN(CC)CC | -27.3% (active)
63 | Cc1nn2c(/C=C3/C(=O)Nc4cc(Cl)ccc43)c(-c3ccccc3)nc2s1 | 13.6% (inactive)
64 | O=C(c1ccccc1)C(CN1CCCCC1)c1ccccc1 (stereo not drawn) | 68.7% (inactive)
65 | Cc1nn(-c2ccccc2)cc1/C=C1\SC(N2CCCCC2)=NC1=O | 95.2% (inactive)
66 | CN(C)c1ncnc2c1ncn2C1CCCCO1 (stereo not drawn) | 113% (inactive)
67 | CCOc1cc(/C=C/C(=O)C(C(=O)/C=C/c2ccc(OC(=O)CNc3nnc(C)s3)c(OCC)c2)C(=O)CNc2nnc(C)s2)ccc1OC(=O)CNc1nnc(C)s1 | -46.8% (active)
68 | N#Cc1c(-c2ccccc2)cc(-c2ccccc2)n(CCCCCCC(=O)O)c1=O | 102% (inactive)
69 | COc1ccc(C2=NN(C=O)C(c3cccc(Nc4ccnc5cc(Cl)ccc45)c3)C2)cc1 (stereo not drawn) | 14.3% (inactive)
70 | COc1cc(/C=C/c2cc(/C=C/c3ccc(O)c(OC)c3)n(C(=O)Cc3ccccc3)n2)ccc1O | 4.69% (active)
71 | O=C1c2cccc3c([N+](=O)[O-])ccc(c23)C(=O)N1CCCCl | -34.7% [100 µM] (active)
72 | CCOC(=O)/C(=C/CC/C(C)=C/CC/C(C)=C/CCc1ccoc1)CC(=O)N1CCCCC1 | -56.4% (active)
73 | Clc1ccc2nc(CI)c(CI)nc2c1 | 118% (inactive)
74 | CNNc1ncnc2c1cnn2-c1ccc(S(N)(=O)=O)cc1 | 117% (inactive)
75 | Nc1nc2c(c(=O)[nH]1)C1(C(=O)Nc3ccccc31)c1c(nc(N)[nH]c1=O)N2 | 104% (inactive)
76 | Cc1[nH]cnc1/C=C1\SC(N2CCCCC2)=NC1=O | 109% (inactive)
77 | COc1cccc(-c2nc3cc(NC(=O)c4ccc(Cl)c(C#N)c4)ccc3o2)c1 | -21.4% (active)
78 | N#Cc1ccc(-c2csc(Nc3ccc4nc5n(c(=O)c4c3)CCC5)n2)cc1 | 101% (inactive)
